Compound activity: PubChem, National Center for Advancing Translational Sciences (NCATS)
HCV inh: blocks hepatitis C virus | Huh7.5.1 HCVcc-Cre infection, luciferase reporter, 44 h | Potency, µM (highest dose often 41.8 µM), without a hit: at the top dose activity change, negative = inhibition, usual class: inhibitors | hit rate 3.4% among 340,000; active = well fitted inhibition curve with a large enough effect; inconclusive = small, poorly fitted or top-dose-only effect, or another doubt; inactive = no such curve, though single readings can be large or run the other way; also: potency is read from the fitted curve at half-maximal effect; % is scaled to controls: 0 for no effect and ±100 for the full control effect
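Compounds are dispensed onto cells plated 4 h earlier at 1,000 per well, with HCVcc-Cre virus (about 0.5 moi) added next. Following 44 h of culture, luminescent signal is measured for 15 sec after 15 min with substrate at room temperature.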
Shiga toxin inh: Shiga toxin inhibition | AID 2315 | inhibition, % at 38.7 µM | hit rate 9.2% among 290,000 | Vero cells, Shiga toxin protein synthesis inhibition reporter; in the data active = inhibition mostly above about 28%, no sharp cut-off; inactive = mostly below about 43%; also: 0% is about no effect
FMDV inh: foot and mouth disease virus antiviral activity. FMDV antiviral cell-based qHTS. Potency, µM (titrated, usually from 57.9 µM), for the others: at the top dose activity change, negative = inhibition, actives largely listed as inhibitors. hit rate 1.2% among 410,000. AID 1159524; calls by dose curve; tested in HEK293T cells; also: read-out not given here; potency is read from the fitted curve at half-maximal effect; % is scaled to controls: 0 for no effect and ±100 for the full control effect; nearly all actives have a fitted effect of over 45% in size
Marburg entry inh: blocks Marburg virus binding to or entry into cells; Marburg virus pseudotyped entry inhibition, cell reporter; Potency, µM (series often up to 37.8 µM), without a hit: at the highest dose activity change, negative = inhibition, most hits filed as inhibitors; hit rate 1.8% among 300,000; calls by dose curve; tested in HEK293 cells; also: potency is read from the fitted curve at half-maximal effect; % is scaled to controls: 0 for no effect and ±100 for the full control effect
Cycloheximide cs: affects cycloheximide protein synthesis inhibition readout, counter-screen; max response, %; cell reporter, cycloheximide protein synthesis inhibition counterscreen; AID 2314; hit rate 12% among 300,000; in the data active = max response mostly above about 13%, no sharp cut-off; inactive = mostly below about 14%; also: read at 38.3 µM for the half of the compounds with a filed dose; 0% is about no effect
Lassa entry inh: Lassa virus entry inhibition; Lassa virus pseudotype entry inhibition, cell reporter; Potency, µM (doses to about 37.9 µM), for inactives: top-dose activity change, negative = inhibition, hits mostly inhibitors; hit rate 1.2% among 300,000; AID 540256; calls by dose curve; tested in HEK293 cells; also: potency is read from the fitted curve at half-maximal effect; % is scaled to controls: 0 for no effect and ±100 for the full control effect; nearly all actives have a fitted effect of over 50% in size
* hit, by the source's call; ? = inconclusive; / = not tested or not shown; [ ] = dose if it differs, or a comment. Compounds with a hit are over-represented: about 13% of the library has one in this group of screens.

SMILES	HCV inh	Shiga toxin inh	FMDV inh	Marburg entry inh	Cycloheximide cs	Lassa entry inh
O=C(NC(=S)Nc1ccccc1)C1CCCCC1	3%	-14	40%	/	-1	/
Cc1ccc(-c2cc(-c3ccccc3)nc(N(C)N)n2)cc1	?	-7	17%	/	-4	/
O=S(=O)(NCc1ccc2c(c1)OCO2)c1cnc[nH]1	11%	-9	-22%	/	-3	/
Cc1ccc(-c2cc(N)nc(-c3ccccc3)c2)cc1	?	60*	76%	-24%[46.1 µM]	28*	-15%
CCNS(=O)(=O)c1ccc(NC(=O)Nc2ccccc2OC)cc1	?	4	20%	9%[46.1 µM]	9.5*	-15%
CCOC(=O)c1c(NC(=O)CSc2nccn2C)sc(C(=O)NC)c1C	10µM*	/	-7%	13%[46.1 µM]	/	14%
COc1ccc2nc(C)cc(Nc3ccc(N4CCOCC4)cc3)c2c1	?	-13	/	?	-1	-16%
CC(=O)N[C@@H](Cc1ccc(O)cc1)CN1C(N)=NC[C@@H]1CC(C)C	6%	-3	-10%	/	-1	/
O=C(N/N=C/c1ccc(-n2ccnc2)cc1)c1cccs1	-5%	85*	8%	?	45*	-23%[46.1 µM]
CCC1COCCS(=O)(=O)N1Cc1ccccc1C (centres undefined)	-17%[8.37 µM]	-11	-5%	/	-3	/
NC(=O)c1ccc(NC(=O)c2ccc(CN3CCOCC3)cc2)cc1	20%	-11	0%	2%	-2	8%
COc1ccc(C(=O)Oc2cccc(Nc3ncnc4ccccc34)c2)cc1OC	?	3	20µM*	?	8	?
c1ccc(NC2=Nc3cccc4cccc2c34)cc1	-18%	6	21%	4%[14.2 µM]	21*	18%
CCCCNC(=O)c1c[nH]c2ccc(S(=O)(=O)N3CCOCC3)cc2c1=O	?	26	-13%	-4%[46.1 µM]	10	-8%
CC1CCCC(C)N1C(=O)COC(=O)C12CC3CC(CC(Cl)(C3)C1)C2 (centres undefined)	-7%	/	-17%	/	/	/
CCOC(=O)/C(C#N)=C/Nc1ccccc1OC	-29%	43*	40%	-2%	25*	3%
COc1cccc(NC(=O)Nc2cc(NC(=O)Nc3cccc(OC)c3)c(C)nc2C)c1	?	-5	-17%	14%	6	23%
CCCCn1cnc2c(sc3nc4c(cc32)CSC(C)(C)C4)c1=O	17%	55*	27%	18%	78*	14%
Cc1ccc(S(=O)(=O)N2CCCCC2)cc1NC(=O)CCCOc1ccccc1	10µM*	/	-10%	-28%[46.1 µM]	/	?
Cc1cc(NCCC(C)C)n2nc(C)c(-c3ccccc3)c2n1	8.9µM*	37	1%	?	16	-6%
Cc1ccc(-n2c(C)cc(/C=N/NC(N)=S)c2C)cc1	?	-12	-9%	?	19*	?
O=C(COC(=O)CCS(=O)(=O)c1ccccc1)NNC(=O)c1ccc([N+](=O)[O-])cc1	/	/	-3%	/	/	/
COc1cccc(NC(=O)c2cncs2)c1	6%	-6	-1%	/	1	/
Cc1ccc(Cl)cc1NC(=O)CCC(=O)Nc1cc(Cl)ccc1C	28%	-8	9%	10%	-2	-5%
Cc1cc(C)nc(SCc2nnc(SCC(=O)Nc3nc(-c4ccccc4)cs3)n2C)n1	?	-3	?	-18%	-3	2%
SMILES	HCV inh	Shiga toxin inh	FMDV inh	Marburg entry inh	Cycloheximide cs	Lassa entry inh
COc1ccccc1-n1c(-c2ccccc2)c[n+]2c1CCc1ccccc1-2	4µM*	-9	3.2µM*	?	1	2.8µM*
O=[N+]1C2=C(CCCC2)N([O-])C12CCCC2	11%	-3	/	0%	2	17%
O=C(NCc1ccncc1)NC1CCCCC1	9%	8	3%	/	5	/
CN[C@H](CC(=O)O)C(=O)O	-8%	/	-14%	?	/	15%
O=C(C1COc2ccccc2O1)N1CCN(c2ccc([N+](=O)[O-])cc2)CC1 (centres undefined)	22µM*	/	0%	?	/	7%
S=C(NCc1ccccn1)Nc1ccc(Br)cc1Cl	2%	44*	14%	1%[46.1 µM]	18*	7%
CCCc1ccc2oc(C(=O)NCCN3CCCC(O)C3)c(C)c2c1 (centres undefined)	?	77*	7%	?	34*	?
CC(=O)Nc1ccc(S(=O)(=O)NC(CC(=O)NCCc2ccccc2)C(C)C)cc1 (centres undefined)	13%	52	/	?	31*	0%
CC1(C)CC(/C=C/c2ccccc2)=Nc2ccccc2N1	-19%	83*	0%	/	52*	/
CC(C)(C)C(=O)Cn1ncc(NC2CC2)c(Br)c1=O	-4%	14	20%	-3%	13*	4%
NC(=O)C1CCN(C(=O)CNC(=O)c2ccccc2)CC1	10%	35	8%	?	11	19%
Cc1ccc(-n2c(C)cc(/C=N/NC(=O)c3ccncc3)c2C)cc1	?	18	8%	-2%	25*	4%
Cn1c(=O)oc2cc(S(=O)(=O)NCCN3CCc4ccccc4C3)ccc21	4%	-5	5.6µM*	/	-2	/
C[C@H](CO)N1C[C@H](C)[C@@H](CN(C)C(=O)Nc2ccc3c(c2)OCO3)Oc2ccc(NS(=O)(=O)c3cn(C)cn3)cc2C1=O	4%	/	-15%	/	/	/
CC(=O)Nc1ccc(C(=O)N/N=C/c2cc(Br)cc(Br)c2O)cc1	-8%	6	-14%	10µM*	-1	?
CN1CCN(c2ccc(NC(=O)c3sc4ccccc4c3Cl)cc2)CC1	?	82*	1%	?	43*	?
O=C(c1cccs1)c1coc2ccc(O)c(CN(CCO)CCO)c12	18%	63*	58%	15%	17*	-4%
Cc1ccc(C)c(Nc2cc(C)nc3ncnn23)c1	-8%	/	-8%	0%	-3	?
Brc1ccc(-c2noc(C3CCCCC3)n2)cc1	3%	34*	37%	3%[46.1 µM]	14*	13%
COc1ccc(C(=O)CN2CCN(CCN3C(=O)c4cccc5cccc(c45)C3=O)CC2)cc1	10µM*	/	?	/	/	/
CSCc1ccc(C(=O)N2CCCC(Nc3ccc4c(c3)OCCO4)C2)o1 (centres undefined)	2%	1	12%	/	0	/
Nc1ccc(-n2nc3ccccc3n2)cc1	-12%	/	15%	?	/	?
COc1ccccc1N1CCN(C(=O)c2ccc(NC(C)=O)cc2)CC1	-6%	25	-4%	13%	-2	-4%
Cc1ccc(NC(=O)c2ccc(S(=O)(=O)NCc3ccco3)cc2)cc1	-4%	-3	17%	8%[46.1 µM]	6	-21%[46.1 µM]
